An excerpt weighted towards active compounds, which were near 6.9% of everything screened.
VDR inh: blocks the human vitamin D receptor | VDR-SRC2-3 peptide fluorescence polarization, 2 h | hit rate 0.93% among 400,000 | AID 504847 | Potency, µM, for the others: max response, negative = inhibition, most hits filed as inhibitors; note: % is set by controls: 0 for no effect and ±100 for the full control effect
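Inhibition of the VDR/SRC2-3 peptide interaction is quantified by fluorescence polarization. Compounds (23 nl, pintool) incubate with the reagents for 2 hours at ambient room temperature.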
BAZ2B block: BAZ2B (human) inhibition. Q9UIF8. AlphaScreen BAZ2B-H3K14Ac peptide displacement. Potency, µM (highest dose often 114 µM), inactives show at the top dose activity change, negative = inhibition, most hits filed as inhibitors. hit rate 4.4% among 360,000. AID 504333; note: % is set by controls: 0 for no effect and ±100 for the full control effect; nearly all actives have a fitted effect of over 60% in size
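In this displacement format the biotinylated H3(5-23) peptide acetylated at Lys14 serves as ligand at 50 nM, with BAZ2B at 50 nM in PBS pH 7.4 containing 0.01% Tween-20. Donor and acceptor beads are 10 ug/mL final.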
L3MBTL1 block: blocks human L3MBTL1. AlphaScreen L3MBTL1–H3K9me1 peptide binding. Potency, µM (highest dose often 57.1 µM), without a hit: at the highest dose activity, negative = inhibition, most hits filed as inhibitors. hit rate 0.66% among 230,000. AID 485360; note: % is set by controls: 0 for no effect and ±100 for the full control effect; nearly all actives have a fitted effect of over 60% in size
Target sequence (Q9Y468 whole entry, looked up): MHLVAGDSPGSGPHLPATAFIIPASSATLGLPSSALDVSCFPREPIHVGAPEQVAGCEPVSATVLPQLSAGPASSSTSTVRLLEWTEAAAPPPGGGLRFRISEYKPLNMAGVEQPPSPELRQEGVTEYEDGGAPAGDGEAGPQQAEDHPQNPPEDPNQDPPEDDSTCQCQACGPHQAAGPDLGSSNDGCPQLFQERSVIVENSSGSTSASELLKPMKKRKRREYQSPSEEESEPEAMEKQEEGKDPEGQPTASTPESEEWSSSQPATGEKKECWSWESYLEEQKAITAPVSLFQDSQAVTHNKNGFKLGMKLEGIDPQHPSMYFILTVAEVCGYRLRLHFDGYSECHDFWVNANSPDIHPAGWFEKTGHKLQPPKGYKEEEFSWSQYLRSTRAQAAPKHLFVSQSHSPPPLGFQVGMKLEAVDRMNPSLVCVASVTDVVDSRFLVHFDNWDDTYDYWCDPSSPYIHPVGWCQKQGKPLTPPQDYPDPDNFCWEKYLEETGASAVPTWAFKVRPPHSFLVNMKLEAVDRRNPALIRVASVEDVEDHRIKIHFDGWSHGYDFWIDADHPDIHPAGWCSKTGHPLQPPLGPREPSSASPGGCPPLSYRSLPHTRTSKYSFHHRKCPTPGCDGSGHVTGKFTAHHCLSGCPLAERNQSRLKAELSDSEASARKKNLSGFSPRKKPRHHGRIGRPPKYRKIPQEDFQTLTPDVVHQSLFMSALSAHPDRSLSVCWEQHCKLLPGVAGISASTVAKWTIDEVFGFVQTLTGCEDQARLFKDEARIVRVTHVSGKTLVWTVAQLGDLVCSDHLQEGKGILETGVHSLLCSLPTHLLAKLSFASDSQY
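L3MBTL1 (50 nM) pre-complexed 30 min with biotinylated H3(1-15)K9me1 peptide (75 nM), then compounds added for 30 min at room temperature; AlphaScreen streptavidin donor/nickel chelate acceptor beads (10 ug/mL final) read after 30 min dark incubation.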
PLK1 PBD inh: inhibitors of human PLK1 polo-box domain binding; P53350; hit rate 2.8% among 360,000; Plk1 PBD binding of FITC phosphopeptide, fluorescence polarization; Potency, µM, without a hit: max response, negative = inhibition, usual class: inhibitors; note: series mostly up to about 57 µM; % is set by controls: 0 for no effect and ±100 for the full control effect; nearly all actives have a fitted effect of over 65% in size
JMJD2A Tudor inh: JMJD2A Tudor domain (human) inhibition | O75164 | Potency, µM (series often up to 114 µM), inactives show top-dose activity change, negative = inhibition, most hits filed as inhibitors | hit rate 4.4% among 390,000 | AlphaScreen JMJD2A-Tudor / H3K4me3 peptide binding; note: % is set by controls: 0 for no effect and ±100 for the full control effect; nearly all actives have a fitted effect of over 50% in size
HP1b binding inh: HP1-beta chromodomain-methylated histone interaction inhibition. P83916. AlphaScreen HP1-beta / biotin-H3K9me3 peptide binding. Potency, µM (top dose mostly 114 µM), without a hit: top-dose activity change, negative = inhibition, usual class: inhibitors. hit rate 0.56% among 390,000. AID 540317; note: nearly all actives have a fitted effect of over 70% in size
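Compound inhibition of the preformed complex between 50 nM HP1-beta and 50 nM biotinylated H3K9me3 peptide was read by AlphaScreen. Buffer was PBS pH 7.4 with 0.01% Tween-20. Incubations ran 30 min at room temperature, with 10 ug/mL donor/acceptor beads.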
* marks the source's active call; other numbers are inactive results; ? = inconclusive; / = no result given; [ ] = dose if it differs, or a comment. Calls come from the whole dose curve; as a rule, active = well fitted curve in the direction sought with a large enough effect; inconclusive = small, poorly fitted or top-dose-only effect, or another doubt; inactive = no such curve, though single readings can be large; an effect the other way counts as inactive or inconclusive. Potency is the fitted concentration of half-maximal effect.

SMILES	VDR inh	BAZ2B block	L3MBTL1 block	PLK1 PBD inh	JMJD2A Tudor inh	HP1b binding inh
COc1cccc(CN2CCN(C(=O)CCc3nnc(C4CCCCC4)o3)CC2=O)c1	?	7.0%	5.7%	-20.9%	-6.1%	76.8%
Clc1ccc2c(N/N=C/c3ccccc3Br)ccnc2c1	0.7%	-4.8%	2.2%	3.5%	?	3.6%
CCCN1CCCc2cc(CN(CCCN3CCOCC3)C(=O)Nc3ccc(OCC)cc3)ccc21	11.8%	39.8µM*	/	-4.8%	28.2µM*	?
O=C(O)c1ccc(Cl)c(NC(=S)NC(=O)c2cccc(COc3ccccc3)c2)c1	-10.5%	50.1µM*	/	?	?	?
Cc1nc(Nc2ccccc2Br)c2nnn(Cc3ccccc3)c2n1	-15.5%	11.3%	6.7%	-10.2%	-5.3%	26.8%
CCOC(=O)c1ccc2c(c1)n(CC)c(/C=C/N(C)c1ccccc1)[n+]2CC	-5.9%	?	7.3%	?	-23.3%	?
CC1CC(C)CN(CCOc2ccc(Cl)cc2Cl)C1 (centres undefined)	-3.0%	56.2µM*	/	0.1%	2.82µM*	?
C/C(=N/Nc1ccnc2cc(Cl)ccc12)c1ccc(N)cc1	-12.7%	44.7µM*	-14.9%	-6.4%	?	-8.1%
CCOC(=O)c1cccc(NC(=O)C2CCN(c3nnc(C)c4c(C)n(-c5ccccc5)nc34)CC2)c1	6.9%	-24.0%	/	/	-23.8%	29.7%
COc1cccc(C2/C(=C(\O)c3ccc4c(c3)OCCO4)C(=O)C(=O)N2Cc2cccnc2)c1 (centres undefined)	-7.1%	-36.3%	/	-9.4%	-13.8%	42.9%
Cc1ccc(N2CCN(C(=O)CCS(=O)(=O)c3cc4c(cc3Cl)NC(=O)CO4)CC2)c(C)c1	6.0%	-14.8%	/	/	-12.5%	30.2%
Cc1ccsc1/C=N/n1c(-c2ccncc2)n[nH]c1=S	4.0%	-35.5%	0.4%	?	3.16µM*	-16.6%
COc1ccc(C2=NOC(C(=O)NCc3ccccn3)C2)cc1 (centres undefined)	-5.2%	9.9%	/	26.7µM*	?	?
Cc1ccc(N2CC(O)=C(c3nc4ccccc4c(=O)[nH]3)C2=N)cc1C	0.7%	?	-4.9%	?	?	7.3%
S=c1[nH]nc(-c2ccncc2)n1/N=C/c1cn(-c2ccccc2)nc1-c1ccc(Cl)cc1	-1.9%	-4.4%	/	-6.6%	-34.9%	12.2%
Cc1ccc(/C(O)=C2\C(=O)C(=O)N(CC(C)O)C2c2ccccn2)cc1 (centres undefined)	7.0%	19.2%	6.1%	-17.9%	35.5µM*	9.7%
OC[C@H]1O[C@@H](O[C@@H]2[C@@H](CO)O[C@](O)(CO)[C@H]2O)[C@H](O)[C@@H](O)[C@H]1O	16.9%	/	/	/	/	/
COCc1cc(C)nc2sc3c(=O)n(-c4cc(C)ccc4C)nnc3c12	12.0%	-4.2%	/	/	-18.9%	9.8%
COc1ccc(N2CCN(C(c3ccccc3OC)c3nnnn3Cc3ccco3)CC2)cc1 (centres undefined)	-7.2%	39.8µM*	/	4.6%	50.1µM*	-46.7%
CN(/N=C/c1cc([N+](=O)[O-])ccc1O)c1ccccc1	-25.1%	-7.1%	6.0%	-1.7%	-11.3%	32.1%
OC(COC(c1ccc(F)cc1)c1ccc(F)cc1)CN1CCCC(C(F)(F)F)C1 (centres undefined)	-1.1%	50.1µM*	/	3.7%	3.55µM*	?
Cc1ccc(NC2=C/C(=N/S(=O)(=O)c3cccs3)c3ccccc3C2=O)cc1C	-22.1%	?	-10.5%	-3.8%	-23.6%	-16.7%
COc1ccc(Nc2ccccc2C(=O)O)cc1	26.5%	-0.2%	/	-7.5%	-17.5%	14.5%
COc1ccccc1OCCCCN1CCC(C)CC1	9.7%	?	/	4.5%	12.6µM*	?
C#CCOCCOCCOCCNc1nc(N2CCN(C(=O)[C@H](CCC(=O)O)n3cc([C@@H](N)CCCCN)nn3)CC2)nc(N2CCN(C(=O)[C@H](CCCCN)n3cc([C@@H](N)CC(N)=O)nn3)CC2)n1	6.7%	/	-2.6%	5.3%	50.1µM*	34.1%
SMILES	VDR inh	BAZ2B block	L3MBTL1 block	PLK1 PBD inh	JMJD2A Tudor inh	HP1b binding inh
c1cncc(-c2ccc3ncnc(NC4CCNCC4)c3c2)c1	-14.7%	/	/	/	/	/
Cc1cc(C)n(-c2nc(SCCN(C)C)c3c4c(sc3n2)CCCC4)n1	19.9%	?	-7.4%	1.7%	56.2µM*	2.4%
CC(=O)Nc1nc(C)c(-c2csc(Nc3cccc(C(C)=O)c3)n2)s1	-12.9%	-39.0%	/	-5.3%	-28.8%	-8.0%
Cc1ccccc1NC1=C/C(=N\S(=O)(=O)c2cccs2)c2ccccc2C1=O	-3.5%	10µM*	/	18.9µM*	6.31µM*	?
O=C(c1ccccc1)c1ccc(OCCCN2CCCCC2)cc1	0.4%	31.6µM*	/	-9.8%	7.94µM*	-35.3%
O=C(CSc1nc2ccsc2c(=O)n1Cc1ccccc1Cl)NCc1ccc(Cl)cc1	0.3%	-4.6%	/	/	-5.9%	37.5%
CCOC(=O)C(=NC1CCS(=O)(=O)C1)NNc1ccccc1Cl (centres undefined)	-25.7%	?	/	26.7µM*	-8.1%[11.4 µM]	?
COc1ccc(OCCOCCN2CCc3ccccc3C2)cc1	-0.7%	50.1µM*	/	-4.1%	2.51µM*	?
Nc1nc(-c2ccco2)nn1S(=O)(=O)c1ccc(Cl)cc1	4.5%	-11.6%	-1.1%	-14.5%	-13.7%	-9.0%
Cc1ccc(NC(=O)C2Cc3ccccc3N2C(=O)c2ccccc2)cc1Cl (centres undefined)	8.4%	-1.7%	/	/	4.6%	38.7%
Cc1ccn2c(Nc3ccccc3)c(-c3ccccn3)nc2c1	15.9%	20µM*	/	4.6%	50.1µM*	27.4%
COc1ccc(N2CCN(CC(=O)N3CCC(C)CC3)CC2)cc1	7.6%	-2.7%	-1.3%	-8.6%	-19.3%	-1.2%
COCCNC(=S)NNc1ccc(Cl)c(C(=O)O)c1	-14.7%	?	-21.4%	26.7µM*	-7.4%[11.4 µM]	-16.9%
Cc1cc(-c2n[nH]c(=S)n2-c2ccccc2)nn1C	-6.2%	-11.2%	0.3%	3.8%	3.16µM*	25.9%
CCCCN(CCCC)CCNC(=O)c1cc(=O)[nH]c2ccc(S(=O)(=O)N3CCCCCC3)cc12	8.2%	-5.2%	/	/	-13.1%	28.3%
COc1ccc(N2CCN(C(=O)c3oc4ccccc4c3C)CC2)cc1	2.4%	/	-8.0%	-16.5%	39.8µM*	?
CC(c1ccccc1)n1c(-c2ccccc2F)n[nH]c1=S (centres undefined)	14.0%	-1.6%	-2.5%	-9.1%	22.4µM*	20.2%
CC(=O)Nc1ccc(SCC(=O)N(C)C2CCS(=O)(=O)C2)cc1 (centres undefined)	10.3%	-16.1%	1.9%	-25.6%	-8.2%	50.8%
Cc1ccc(N2C(=O)c3ccc(C(=O)O)cc3C2=O)cc1C	8.2%	-35.2%	/	-2.9%	-14.1%	27.4%
O=C(CSc1nnc2ccc3ccccc3n12)c1ccc(F)cc1	9.8%	?	5.3%	/	?	162.9%
CCCCN(CCCC)S(=O)(=O)c1ccc(N2CCCC2=O)c([N+](=O)[O-])c1	?	/	/	15µM*	31.6µM*	-7.5%
Cn1c(C(=O)N2CCN(c3ccccc3)CC2)cc2cc(Cl)ccc21	-13.5%	?	8.3%	0.2%	3.3%	38.4%

Screening data from PubChem BioAssay.
